Test results reported in the supplement of paper PMC11732987, “Enantioselective OTUD7B fragment discovery through chemoproteomics screening and high-throughput optimisation” (Communications Chemistry, 2025).

Columns and labels:
Assay in all cases: log2 ratio of Biotin-Ahx-Ub-VS probe labelling (fragment/DMSO); higher = less target engagement (more negative = stronger competition), active = hit call of the paper (q ≤ 0.05, log2 ratio ≤ -1)
Settings in all cases: compound concentration: 200 uM; treatment time: 3 h
[1] = biological target: USP34 (UniProt Q70CQ2)
Procedure, shortened: (§1)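 Average log2 ratios of fragment over vehicle were obtained by unpaired t-test from global-median-normalised Spectronaut label-free quantities. Proteins with ≥2 unique peptides were included. HEK293T lysate (495 µg per sample) was treated in triplicate with fragment at 200 µM or vehicle for 3 h, then with Biotin-Ahx-Ub-VS at 0.5 µM final for 1 h, and labelled DUBs were NeutrAvidin-enriched and run by diaPASEF LC-MS/MS.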

[2] = biological target: T1, USP36 (UniProt Q9P275)
T1 sequence (whole entry): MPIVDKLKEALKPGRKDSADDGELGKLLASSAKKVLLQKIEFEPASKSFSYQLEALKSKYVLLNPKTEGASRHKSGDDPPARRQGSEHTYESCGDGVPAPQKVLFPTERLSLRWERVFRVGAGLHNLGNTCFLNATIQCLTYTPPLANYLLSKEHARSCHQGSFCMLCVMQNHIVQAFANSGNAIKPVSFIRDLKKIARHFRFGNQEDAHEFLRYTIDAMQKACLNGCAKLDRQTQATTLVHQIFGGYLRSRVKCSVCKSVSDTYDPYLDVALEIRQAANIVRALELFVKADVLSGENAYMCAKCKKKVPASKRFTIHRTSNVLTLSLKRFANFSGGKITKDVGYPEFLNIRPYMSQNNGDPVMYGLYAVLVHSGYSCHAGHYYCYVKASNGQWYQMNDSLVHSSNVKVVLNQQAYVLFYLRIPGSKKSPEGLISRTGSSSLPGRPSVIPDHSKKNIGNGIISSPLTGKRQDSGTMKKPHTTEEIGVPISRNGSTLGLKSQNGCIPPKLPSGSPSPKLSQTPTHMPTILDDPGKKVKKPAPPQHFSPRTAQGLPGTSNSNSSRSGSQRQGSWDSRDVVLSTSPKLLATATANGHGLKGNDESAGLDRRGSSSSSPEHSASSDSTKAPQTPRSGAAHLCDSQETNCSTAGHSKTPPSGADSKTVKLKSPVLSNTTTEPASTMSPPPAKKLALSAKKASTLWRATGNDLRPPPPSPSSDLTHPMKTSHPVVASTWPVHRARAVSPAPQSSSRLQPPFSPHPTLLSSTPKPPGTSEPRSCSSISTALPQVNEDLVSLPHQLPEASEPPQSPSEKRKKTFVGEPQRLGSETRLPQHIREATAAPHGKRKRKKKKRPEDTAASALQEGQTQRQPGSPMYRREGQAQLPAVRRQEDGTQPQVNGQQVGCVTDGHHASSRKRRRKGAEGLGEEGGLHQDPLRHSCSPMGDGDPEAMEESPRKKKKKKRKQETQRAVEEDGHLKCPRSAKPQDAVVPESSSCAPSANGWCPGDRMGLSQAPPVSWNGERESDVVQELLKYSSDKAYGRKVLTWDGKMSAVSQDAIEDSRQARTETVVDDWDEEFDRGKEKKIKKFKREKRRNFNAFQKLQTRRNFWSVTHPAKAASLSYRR
Procedure, shortened: as §1

[3] = biological target: T2, USP38 (UniProt Q8NB14)
T2 sequence (whole entry): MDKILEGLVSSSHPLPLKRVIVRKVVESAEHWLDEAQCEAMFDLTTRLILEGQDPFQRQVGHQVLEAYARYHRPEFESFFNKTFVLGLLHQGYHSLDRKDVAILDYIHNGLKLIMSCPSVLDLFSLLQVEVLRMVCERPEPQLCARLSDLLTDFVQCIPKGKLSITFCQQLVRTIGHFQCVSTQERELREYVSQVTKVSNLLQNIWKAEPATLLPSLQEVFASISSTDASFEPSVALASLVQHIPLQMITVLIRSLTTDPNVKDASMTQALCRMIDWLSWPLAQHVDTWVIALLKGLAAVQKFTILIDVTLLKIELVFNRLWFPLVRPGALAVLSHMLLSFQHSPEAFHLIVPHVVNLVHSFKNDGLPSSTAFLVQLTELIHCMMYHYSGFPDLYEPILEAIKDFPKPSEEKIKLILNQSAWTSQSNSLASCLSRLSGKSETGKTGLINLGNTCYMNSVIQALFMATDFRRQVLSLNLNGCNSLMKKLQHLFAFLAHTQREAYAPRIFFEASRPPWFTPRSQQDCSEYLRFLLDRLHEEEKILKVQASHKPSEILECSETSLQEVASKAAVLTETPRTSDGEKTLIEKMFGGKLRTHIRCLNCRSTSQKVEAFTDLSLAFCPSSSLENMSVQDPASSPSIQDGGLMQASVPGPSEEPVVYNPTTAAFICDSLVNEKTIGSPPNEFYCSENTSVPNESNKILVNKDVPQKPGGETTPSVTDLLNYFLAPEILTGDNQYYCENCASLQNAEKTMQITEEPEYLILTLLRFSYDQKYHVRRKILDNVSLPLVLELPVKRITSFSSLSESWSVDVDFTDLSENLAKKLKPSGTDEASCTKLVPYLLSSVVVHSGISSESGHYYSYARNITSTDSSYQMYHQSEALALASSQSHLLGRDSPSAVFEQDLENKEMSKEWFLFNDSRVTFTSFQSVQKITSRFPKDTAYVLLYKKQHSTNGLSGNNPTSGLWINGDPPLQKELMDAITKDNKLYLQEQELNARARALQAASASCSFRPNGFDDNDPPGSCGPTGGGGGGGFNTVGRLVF
Procedure, shortened: as §1

[4] = biological target: T3, USP39 (UniProt Q53GS9)
T3 sequence (whole entry): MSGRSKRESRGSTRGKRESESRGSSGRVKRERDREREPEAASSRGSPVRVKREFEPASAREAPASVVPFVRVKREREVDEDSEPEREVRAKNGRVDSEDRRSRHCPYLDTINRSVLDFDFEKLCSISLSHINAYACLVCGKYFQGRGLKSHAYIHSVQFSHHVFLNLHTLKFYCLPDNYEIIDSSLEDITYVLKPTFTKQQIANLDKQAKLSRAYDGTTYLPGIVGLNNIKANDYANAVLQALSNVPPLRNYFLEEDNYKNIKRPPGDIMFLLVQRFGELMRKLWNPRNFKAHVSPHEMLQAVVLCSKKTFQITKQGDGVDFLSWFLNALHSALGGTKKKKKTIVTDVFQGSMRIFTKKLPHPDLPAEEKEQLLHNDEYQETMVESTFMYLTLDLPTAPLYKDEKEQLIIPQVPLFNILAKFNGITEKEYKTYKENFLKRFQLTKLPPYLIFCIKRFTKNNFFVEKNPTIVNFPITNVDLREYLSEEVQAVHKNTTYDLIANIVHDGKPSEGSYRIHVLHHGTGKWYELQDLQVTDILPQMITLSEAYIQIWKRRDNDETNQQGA
Procedure, shortened: as §1

[5] = biological target: T4, USP4 (UniProt Q13107)
T4 sequence (whole entry): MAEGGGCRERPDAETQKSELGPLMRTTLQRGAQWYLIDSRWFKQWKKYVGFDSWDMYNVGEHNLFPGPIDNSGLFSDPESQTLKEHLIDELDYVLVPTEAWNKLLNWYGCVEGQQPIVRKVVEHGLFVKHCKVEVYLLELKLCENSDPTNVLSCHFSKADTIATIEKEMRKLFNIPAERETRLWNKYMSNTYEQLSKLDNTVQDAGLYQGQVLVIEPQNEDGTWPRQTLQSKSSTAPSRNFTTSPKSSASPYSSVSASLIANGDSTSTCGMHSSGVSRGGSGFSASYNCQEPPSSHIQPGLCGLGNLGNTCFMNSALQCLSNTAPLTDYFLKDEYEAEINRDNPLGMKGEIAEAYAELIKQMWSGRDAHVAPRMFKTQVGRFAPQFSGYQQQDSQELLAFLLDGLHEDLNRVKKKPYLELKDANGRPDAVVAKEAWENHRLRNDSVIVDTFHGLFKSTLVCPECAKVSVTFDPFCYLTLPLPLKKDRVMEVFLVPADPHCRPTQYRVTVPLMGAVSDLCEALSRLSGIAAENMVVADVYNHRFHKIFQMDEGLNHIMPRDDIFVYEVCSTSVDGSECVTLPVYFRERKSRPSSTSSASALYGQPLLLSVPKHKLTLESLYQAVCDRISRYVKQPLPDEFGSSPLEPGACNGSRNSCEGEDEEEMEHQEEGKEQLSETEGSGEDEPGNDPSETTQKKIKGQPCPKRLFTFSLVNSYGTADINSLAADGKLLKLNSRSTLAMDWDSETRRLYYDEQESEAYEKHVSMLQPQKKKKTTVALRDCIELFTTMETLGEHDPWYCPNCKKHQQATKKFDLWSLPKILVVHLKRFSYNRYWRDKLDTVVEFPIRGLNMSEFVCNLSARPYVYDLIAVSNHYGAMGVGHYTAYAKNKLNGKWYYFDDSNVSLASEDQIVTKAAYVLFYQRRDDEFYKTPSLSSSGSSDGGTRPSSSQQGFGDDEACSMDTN
Procedure, shortened: as §1

Measured: log2 ratio of Biotin-Ahx-Ub-VS probe labelling

Sequence of USP34 (Q70CQ2 whole entry, the tested form may be a part): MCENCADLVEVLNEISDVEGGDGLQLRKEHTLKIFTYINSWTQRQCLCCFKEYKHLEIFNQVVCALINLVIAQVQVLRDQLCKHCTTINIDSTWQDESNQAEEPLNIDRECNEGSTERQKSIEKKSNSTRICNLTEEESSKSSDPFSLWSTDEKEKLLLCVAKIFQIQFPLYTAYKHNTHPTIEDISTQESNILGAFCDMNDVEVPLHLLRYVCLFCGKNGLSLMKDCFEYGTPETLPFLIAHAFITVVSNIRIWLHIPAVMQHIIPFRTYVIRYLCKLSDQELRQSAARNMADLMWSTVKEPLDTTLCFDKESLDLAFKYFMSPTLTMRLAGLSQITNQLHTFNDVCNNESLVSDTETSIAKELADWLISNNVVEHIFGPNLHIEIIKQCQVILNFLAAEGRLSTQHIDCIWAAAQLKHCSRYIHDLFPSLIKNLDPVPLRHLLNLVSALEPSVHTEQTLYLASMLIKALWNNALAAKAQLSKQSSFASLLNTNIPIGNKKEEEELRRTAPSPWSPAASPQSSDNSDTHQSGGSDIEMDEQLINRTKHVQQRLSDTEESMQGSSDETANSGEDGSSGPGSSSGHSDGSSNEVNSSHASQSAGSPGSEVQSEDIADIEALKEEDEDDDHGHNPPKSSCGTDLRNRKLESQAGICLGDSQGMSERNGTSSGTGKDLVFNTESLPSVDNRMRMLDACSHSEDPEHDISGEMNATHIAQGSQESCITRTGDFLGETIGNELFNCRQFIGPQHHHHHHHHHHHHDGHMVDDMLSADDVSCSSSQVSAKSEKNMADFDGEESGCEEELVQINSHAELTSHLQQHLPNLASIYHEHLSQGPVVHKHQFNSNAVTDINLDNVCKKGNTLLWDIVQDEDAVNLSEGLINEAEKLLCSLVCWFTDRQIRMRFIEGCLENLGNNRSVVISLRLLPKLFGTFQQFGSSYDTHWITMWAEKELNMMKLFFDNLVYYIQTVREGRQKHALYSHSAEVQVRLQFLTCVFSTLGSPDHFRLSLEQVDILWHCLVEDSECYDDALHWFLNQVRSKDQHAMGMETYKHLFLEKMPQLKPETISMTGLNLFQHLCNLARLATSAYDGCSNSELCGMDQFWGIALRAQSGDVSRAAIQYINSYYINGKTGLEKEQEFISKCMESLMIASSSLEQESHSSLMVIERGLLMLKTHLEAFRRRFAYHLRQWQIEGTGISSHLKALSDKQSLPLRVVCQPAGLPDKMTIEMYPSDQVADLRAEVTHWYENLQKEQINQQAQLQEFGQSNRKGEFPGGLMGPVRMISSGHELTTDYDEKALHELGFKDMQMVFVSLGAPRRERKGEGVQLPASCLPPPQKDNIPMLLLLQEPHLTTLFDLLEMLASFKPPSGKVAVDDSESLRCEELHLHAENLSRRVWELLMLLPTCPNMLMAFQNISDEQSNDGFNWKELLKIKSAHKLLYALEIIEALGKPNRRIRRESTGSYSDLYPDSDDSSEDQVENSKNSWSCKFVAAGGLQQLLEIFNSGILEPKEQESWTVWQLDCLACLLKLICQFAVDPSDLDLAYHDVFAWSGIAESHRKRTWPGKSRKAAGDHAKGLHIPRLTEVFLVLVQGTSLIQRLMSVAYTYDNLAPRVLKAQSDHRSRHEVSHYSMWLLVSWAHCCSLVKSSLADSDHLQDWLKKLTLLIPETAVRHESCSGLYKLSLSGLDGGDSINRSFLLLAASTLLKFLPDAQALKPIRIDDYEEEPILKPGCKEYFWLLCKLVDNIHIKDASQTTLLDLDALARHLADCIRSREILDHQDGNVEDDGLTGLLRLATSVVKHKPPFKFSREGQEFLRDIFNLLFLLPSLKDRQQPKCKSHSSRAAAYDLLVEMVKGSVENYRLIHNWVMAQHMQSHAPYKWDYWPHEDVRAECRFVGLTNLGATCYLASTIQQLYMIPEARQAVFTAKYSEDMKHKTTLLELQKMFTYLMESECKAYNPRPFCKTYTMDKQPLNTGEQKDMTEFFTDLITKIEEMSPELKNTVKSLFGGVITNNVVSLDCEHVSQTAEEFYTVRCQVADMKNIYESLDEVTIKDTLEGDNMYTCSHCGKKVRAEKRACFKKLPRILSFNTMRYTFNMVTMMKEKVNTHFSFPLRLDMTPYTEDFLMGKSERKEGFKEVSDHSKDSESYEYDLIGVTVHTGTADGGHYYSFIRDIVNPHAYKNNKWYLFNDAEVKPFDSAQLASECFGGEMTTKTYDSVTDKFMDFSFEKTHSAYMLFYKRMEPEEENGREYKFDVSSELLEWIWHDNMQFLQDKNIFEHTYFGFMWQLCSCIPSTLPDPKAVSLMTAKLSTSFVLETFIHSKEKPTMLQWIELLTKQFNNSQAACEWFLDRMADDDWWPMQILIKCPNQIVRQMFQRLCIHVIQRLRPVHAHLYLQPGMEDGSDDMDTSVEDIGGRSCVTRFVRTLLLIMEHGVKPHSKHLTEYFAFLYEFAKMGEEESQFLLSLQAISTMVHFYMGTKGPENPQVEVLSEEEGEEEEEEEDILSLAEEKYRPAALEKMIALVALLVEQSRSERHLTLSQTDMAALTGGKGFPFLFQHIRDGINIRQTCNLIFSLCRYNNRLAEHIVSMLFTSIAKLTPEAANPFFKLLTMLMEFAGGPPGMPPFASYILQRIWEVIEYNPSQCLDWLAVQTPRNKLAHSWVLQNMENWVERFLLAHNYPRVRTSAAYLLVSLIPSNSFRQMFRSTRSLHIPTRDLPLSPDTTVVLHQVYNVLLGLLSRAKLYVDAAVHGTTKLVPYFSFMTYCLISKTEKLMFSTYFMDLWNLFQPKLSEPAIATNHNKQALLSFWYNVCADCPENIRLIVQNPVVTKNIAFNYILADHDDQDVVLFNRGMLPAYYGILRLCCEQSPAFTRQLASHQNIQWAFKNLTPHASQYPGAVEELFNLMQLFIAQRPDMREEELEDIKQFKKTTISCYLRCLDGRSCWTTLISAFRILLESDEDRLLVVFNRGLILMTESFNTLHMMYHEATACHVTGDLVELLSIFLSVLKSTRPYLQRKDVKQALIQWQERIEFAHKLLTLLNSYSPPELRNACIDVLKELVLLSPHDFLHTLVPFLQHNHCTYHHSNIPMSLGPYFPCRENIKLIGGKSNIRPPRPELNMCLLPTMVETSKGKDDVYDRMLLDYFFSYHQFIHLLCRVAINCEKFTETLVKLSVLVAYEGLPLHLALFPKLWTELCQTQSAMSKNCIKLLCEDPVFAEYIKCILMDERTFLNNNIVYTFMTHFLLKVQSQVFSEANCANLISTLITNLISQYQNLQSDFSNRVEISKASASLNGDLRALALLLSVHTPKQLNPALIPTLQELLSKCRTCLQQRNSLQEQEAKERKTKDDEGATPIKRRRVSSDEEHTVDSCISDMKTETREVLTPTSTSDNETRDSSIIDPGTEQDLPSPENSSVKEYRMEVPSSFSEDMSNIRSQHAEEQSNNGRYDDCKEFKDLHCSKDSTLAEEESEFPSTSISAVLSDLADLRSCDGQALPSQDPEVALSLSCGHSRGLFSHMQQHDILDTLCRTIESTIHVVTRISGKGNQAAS

O=C(CCl)NC1CCC(C(F)(F)F)CC1 (stereo not given)
inactive: [1] -0.186 | [2] -0.0199 | [3] 0.115 | [4] 0.207 | [5] -0.24
